Test results from PubChem BioAssay AID504332 (National Center for Advancing Translational Sciences (NCATS), 2011).
Among all 350,000 compounds or so, about 31,000 (8.9%) were called active. Where a call stands in place of a potency, no number is given. Roughly 15% stayed inconclusive and do not appear here. This is one part of a sample in which actives are shown more often than they occur. Values without a mark were called inactive. Calls follow the shape of the dose curve; as a rule, active = well fitted inhibition curve with a large enough effect; inconclusive = small, poorly fitted or top-dose-only effect; inactive = no such curve, though single readings can be large or run the other way.

biological target: Histone-lysine N-methyltransferase EHMT2 (Homo sapiens) (UniProt Q96KQ7); test: qHTS Assay for Inhibitors of Histone Lysine Methyltransferase G9a; settings: G9a H3K9 monomethylation, AlphaScreen, 2 h; series mostly up to 59 µM; also: nearly all actives have a fitted effect of over 75% in size
From the text: Methylated lysines, on the N-terminal tails of histone proteins serve as epigenetic markers to recruit factors that can then modify local chromatin structure to lead to functional consequences. G9a and other members of the SUV39 family of the SET domain-containing superfamily of histone lysine methyltransferases (HMT) have been identified to specifically methylate Lys9 of histone H3 (H3K9). G9a catalyzes the mono- and di-methylation of H3K9 in mammalian euchromatic regions, where the resulting H3K9me2 is indicative of transcriptional repression. […] The inhibition of G9a will result in transcriptional activation and work synergistically with DNA methyltransferase and histone deacetylase inhibitors, to kill cancer cells. This qHTS assay for identification of G9a inhibitors is a chemiluminescence based AlphaScreen (PerkinElmer). Methylation of biotinylated-histone peptide is measured through specific antibody-based detection, in conjunction with streptavidin-coated donor and anti-IgG antibody-coated acceptor beads. The method is particularly well suited for detection of inhibitors acting by the desired histone peptide competitive mechanism and is applicable to testing other HMTs. Although AlphaScreen has significant advantages with its utility in a variety of epigenetic target assays, the primary screening data provided in this deposition should be used with caution due to the prevalence of screening artifacts. An AlphaScreen counterscreen is highly recommended to be run against any putative actives to eliminate non specific artifacts. Alternatively, one can use other AlphaScreen assays in PubChem to filter out promiscuous hits. Quinn et al. A chemiluminescence-based method for identification of histone lysine methyltransferase inhibitors. Mol Biosyst 6(5): 782-8. 2010. PMID: 20567762 [2] Baell,Holloway. New substructure filters for removal of pan assay interference compounds (PAINS) from screening libraries and for their exclusion in bioassays. J Med Chem. 53(7):2719-40. 2010. PMID: 20131845 NIH Molecular Libraries Probe Production Network [MLPCN] NIH Chemical Genomics Center [NCGC] Structural Genomics Consortium (SGC) NIH Grant: 5U54 MH084681-02
To each well of a 1,536w plate, 2ul of HMT enzyme (final 20nM) were added, using a nanoliter dispenser. The G9a- and GLP-inhibitor BIX-01294 (CID: 25150857) are used as an intraplate control, with a 16-point titration in duplicate. A Kalypsys pin-tool transferred 23nl of library compound solution in DMSO to each well. Following a 15 min incubation of enzyme with compounds at room temperature, 1ul mixture of b-H3K9 peptide substrate (final 500nM) and SAM cofactor (final 20uM) were added. Reactions were allowed to proceed at room temperature for 2 hours. Methylated b-H3K9 peptide product was detected with 0.5 ug/mL rabbit polyclonal anti-monomethyl histone H3K9 antibody (Abcam Inc., Cambridge, MA) and 20 ug/mL each streptavidin-coated donor and anti-rabbit IgG acceptor AlphaScreen beads. Antibody and beads were added in a 1ul dispense, for a final volume of 4ul, and plates were incubated, protected from the light, for 10 min at room temperature. Microplates were then read on an EnVision multilabel plate reader using the 1,536 plate HTS AlphaScreen aperture (excitation time 80 ms, measurement time 240 ms).
Potency is read from the fitted curve at half-maximal effect.

Histone-lysine N-methyltransferase EHMT2 (Homo sapiens), sequence (Q96KQ7 913-1193 limits assumed): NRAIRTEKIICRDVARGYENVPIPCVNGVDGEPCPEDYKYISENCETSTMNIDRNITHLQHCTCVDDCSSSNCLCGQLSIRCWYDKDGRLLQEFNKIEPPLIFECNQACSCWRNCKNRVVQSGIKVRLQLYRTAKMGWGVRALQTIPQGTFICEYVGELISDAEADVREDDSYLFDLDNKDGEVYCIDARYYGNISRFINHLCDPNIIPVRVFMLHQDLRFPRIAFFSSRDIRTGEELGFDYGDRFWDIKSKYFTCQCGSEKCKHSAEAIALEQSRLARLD

Row | SMILES | activity, negative = inhibition | Potency
1 | CC(=O)N1CCCc2cc(S(=O)(=O)N3CCC(C(=O)NCc4ccc(C)cc4)CC3)ccc21 |  | inactive
2 | COc1cc(NC(=S)NCc2ccc(S(N)(=O)=O)cc2)cc(OC)c1 |  | 17.8 µM (active)
3 | CC(C)NC(=S)N1CCN(C(c2ccccc2)c2ccccc2)CC1 |  | inactive
4 | CCCc1ccc(OCC(=O)NNC(=S)NC(=O)c2ccco2)cc1 |  | 2.24 µM (active)
5 | CN(C(=O)COC(=O)Cn1cnc2c1c(=O)n(C)c(=O)n2C)C1(C#N)CCCCC1 | 24% [at 12.7 µM] | 
6 | COc1ccc(CNC(=O)CS(=O)Cc2nc(-c3cccc(C)c3)oc2C)cc1 (stereo not drawn) |  | inactive
7 | Cc1ccc(-c2noc(C3CCCN(C(=O)c4cccc(Cl)c4)C3)n2)o1 (stereo not drawn) |  | 39.8 µM (active)
8 | CCc1ccc(NC(=O)C(=O)NNC(=O)c2cccs2)cc1 | 18.7% [at 102 µM] | 
9 | COc1ccc(OC)c(S(=O)(=O)N2CCCC(C(=O)N3CCC(C(N)=O)CC3)C2)c1 (stereo not drawn) |  | inactive
10 | CC(/C=N/NC(=O)c1ccncc1)=C\c1ccco1 |  | inactive
11 | COc1ccc(CNC(=O)COC(=O)c2c(C)nn(-c3ccccc3)c2C)cc1OC |  | inactive
12 | Cc1ccc(N2C(=O)S/C(=C/c3cn(C)c4ccccc34)C2=O)cc1 |  | inactive
13 | CCOC(=O)C1(Cc2ccccc2C)CCCN(C(=O)CCc2c(C)noc2C)C1 (stereo not drawn) |  | inactive
14 | O=C(CSc1nc(-c2ccco2)cc(C(F)(F)F)n1)N1CCc2ccccc2C1 |  | 12.6 µM (active)
15 | CCc1ccc(-n2nnc(-c3nc(-c4ccccc4)no3)c2C)cc1 |  | inactive
16 | Cc1cccc(NC(=O)CN2C(=O)c3ccccc3C2=O)c1C |  | inactive
17 | O=C(/C=C/c1cccc(C(F)(F)F)c1)N1CCN(c2ccccn2)CC1 | 13.1% [at 102 µM] | 
18 | O=C(CCn1nnnc1CN1CCOCC1)N1CCC(c2ccccc2Cl)C1 (stereo not drawn) |  | inactive
19 | CCCNC(=O)c1c(N)n(-c2ccc(S(N)(=O)=O)cc2)c2nc3ccccc3nc12 |  | 50.1 µM (active)
20 | CC(=O)Nc1ccc(S(=O)(=O)N2CCN(CCCOc3cc(C)ccc3C)CC2)cc1 | -3.97% [at 12.7 µM] | 
21 | CCOC(=O)c1cccc(NC(=O)CCc2nnc3ccc(N4CCOCC4)nn23)c1 | 21.6% [at 102 µM] | 
22 | CCOc1ccccc1NC(=S)NC(=O)CCc1ccccc1 |  | inactive
23 | C/C=C/c1ccc(OCCCCN2CCC(C)CC2)c(OC)c1 |  | inactive
24 | CC1CCCN(CC(=O)Nc2cc(Cl)ccc2Oc2ccccc2)C1 (stereo not drawn) |  | inactive

Row | SMILES | activity, negative = inhibition | Potency
25 | Brc1cccc(-c2nnn3c2nc(NC2CCCCC2)c2ccccc23)c1 |  | inactive
26 | Cc1ccc(NC(=O)COC(=O)CN2CCCCCC2=O)c(C)c1 |  | inactive
27 | CCOC(=O)c1c(NC(=O)c2ccc(S(=O)(=O)N(CC)CC)cc2)sc2c1CCCCC2 |  | inactive
28 | Cc1nccn1CC(=O)N/N=C/c1ccc(O)c(O)c1 |  | 7.08 µM (active)
29 | CCCOC(=O)Nc1sc2c(c1C(=O)OCC)CCC2 |  | inactive
30 | CCCCn1c(N)c(N(CCOC)C(=O)c2cccc(OCc3ccccc3)c2)c(=O)[nH]c1=O |  | inactive
31 | CCOC(=O)c1ccccc1NC(=O)c1nn(-c2ccc(OC)c(Cl)c2)c(=O)c2c1c1ccccc1n2C |  | inactive
32 | O=C(O)c1ccc(/C=N/Nc2nc(N3CCCCC3)nc(N3CCCCC3)n2)cc1 |  | inactive
33 | Cc1ccc2c(=O)cc(C(=O)Nc3sc4c(c3C(=O)NCc3cccnc3)CCCC4)oc2c1 |  | inactive
34 | Cc1ccc(S(=O)(=O)N2CCC(C(=O)NCC3CCCO3)CC2)cc1 (stereo not drawn) |  | inactive
35 | CCCCN(CC)CCCNC(=O)Cn1ncc2c([nH]c3ccc(C)cc32)c1=O |  | inactive
36 | CCN(CCCNC(=O)c1cc(Nc2ccc(OC)cc2)nc2ccccc12)c1cccc(C)c1 |  | inactive
37 | CCCCN(C(=O)c1ccc2ccccc2c1)c1c(N)n(CCCC)c(=O)[nH]c1=O |  | inactive
38 | CCN(C(=O)COC(=O)C1CCN(S(=O)(=O)c2ccc(C)c(C)c2)CC1)C1CCS(=O)(=O)C1 (stereo not drawn) | 7.98% [at 2.33 µM] | 
39 | COc1cccc(C(=O)NCC(=O)OCc2cc(=O)n3ccsc3n2)c1 |  | inactive
40 | Cc1ccc(NC(=O)c2cc(-c3ccc(C)o3)nc3ccccc23)nc1 |  | 2.24 µM (active)
41 | CCOCCCNC(=O)C(NC(=O)CNC(=O)c1ccccc1)c1ccc(OC)cc1 (stereo not drawn) |  | 15.8 µM (active)
42 | Cc1ccc(CC(=O)Nc2ccc(OC(F)F)c(Cl)c2)cc1C |  | inactive
43 | COc1ccc(S(=O)(=O)N2CCC(C(=O)N3CCc4ccccc4C3)CC2)cc1OC |  | inactive
44 | CCC(C)NC(=O)/C=C/c1ccc(S(=O)(=O)NCc2ccco2)cc1 (stereo not drawn) | -28.7% [at 102 µM] | 
45 | Cc1noc(/C=C/c2ccco2)c1S(=O)(=O)N1CCC(C(=O)Nc2ccc(Cl)cn2)CC1 |  | inactive
46 | O=C(CSCC(=O)Nc1cccc([N+](=O)[O-])c1)Nc1ccccc1 |  | inactive
47 | CN1CCN(c2ccc(S(=O)(=O)Nc3ccccc3)cc2[N+](=O)[O-])CC1 |  | inactive
48 | O=C(C[n+]1cc(Br)cc2ccccc21)c1ccc(F)cc1 |  | 50.1 µM (active)

Row | SMILES | activity, negative = inhibition | Potency
49 | CC(C#N)(NC(=O)CN1CCN(S(=O)(=O)c2cc(C(F)(F)F)ccc2Cl)CC1)C1CC1 (stereo not drawn) |  | inactive
50 | S=C(NCCc1ccccc1)NCC1CCCO1 (stereo not drawn) |  | inactive
51 | Cc1ccc(F)cc1S(=O)(=O)Nc1cccc(C(=O)N2CCCC(C(N)=O)C2)c1 (stereo not drawn) |  | inactive
52 | Cc1ccc(-c2nc3cccc(C)n3c2Nc2ccc3c(c2)OCCO3)cc1 |  | 12.6 µM (active)
53 | COc1cc(C(=O)Nn2c(CC(C)C)nc3ccccc3c2=O)cc(OC)c1OC |  | inactive
54 | Cc1ccccc1Nc1scc(-c2ccc(Br)cc2)[n+]1-c1ccccc1C |  | 20 µM (active)
55 | CCOc1ccc(N(CC)S(=O)(=O)N2CCCC(C(=O)Nc3ccc(C(C)=O)cc3)C2)cc1 (stereo not drawn) |  | inactive
56 | CCC(=O)N1CCc2cc(Br)cc(S(=O)(=O)Nc3ccc(C)cc3C)c21 |  | inactive
57 | O=C(CN1CCCSc2ccccc21)N1CCN(S(=O)(=O)c2ccccc2)CC1 |  | 56.2 µM (active)
58 | CC(C)(C)CC(C)(C)NCC(O)COCCOc1ccc(Br)cc1 (stereo not drawn) |  | inactive
59 | CCN(CCCNC(=O)CSc1cc(=O)n(C)c2cc(Cl)ccc12)Cc1ccccc1 |  | inactive
60 | CCn1c(SCC(=O)Nc2nc(C)cs2)nnc1C(C)NC(=O)c1ccccc1 (stereo not drawn) |  | inactive
61 | N#Cc1ccc(C(c2nnnn2CCc2ccccc2)N2CCCCCC2)cc1 (stereo not drawn) |  | inactive
62 | Cc1nn(C)c2c1c(C(F)(F)F)cc(=O)n2C(C)C(=O)NCc1ccc(Cl)cc1 (stereo not drawn) |  | inactive
63 | O=C(CCNS(=O)(=O)c1ccccc1C(F)(F)F)Nc1ccncc1 | -8.2% [at 12.7 µM] | 
64 | CN(c1ccccc1)S(=O)(=O)c1cccc(C(=O)NNC(=O)c2ccncc2)c1 |  | inactive
65 | O=C(Cc1ccccc1Cl)N1CCOCC1 | 2.49% [at 102 µM] | 
66 | CC1CN(CCOc2ccccc2[N+](=O)[O-])CC(C)O1 (stereo not drawn) |  | 10 µM (active)
67 | CCOc1ccccc1CNC(=O)C1CCCN(S(=O)(=O)c2ccc3c(ccn3C)c2)C1 (stereo not drawn) |  | inactive
68 | Cn1c(Nc2ccccc2)cc(=O)n(C)c1=O | 61.9% [at 102 µM] | 
69 | COc1ccccc1C(=O)NCC(=O)OCC(=O)Nc1nnc(-c2ccccc2)o1 | 17.3% [at 12.7 µM] | 
70 | CCN(c1ccccc1)S(=O)(=O)c1cc(C(=O)NCc2ccccn2)ccc1C |  | inactive
71 | CCN(CC)CCOCCOc1ccc(Cl)c2ccccc12 |  | inactive
72 | Cn1c(=O)c(C(=O)O)nn(-c2ccccc2)c1=O |  | inactive

Row | SMILES | activity, negative = inhibition | Potency
73 | O=C(NCCS(=O)(=O)NCc1ccc(Cl)cc1)c1ccccc1 | -7.35% [at 102 µM] | 
74 | O=C(Nc1nc2c(F)cc(F)cc2s1)C1COc2ccccc2O1 (stereo not drawn) |  | inactive
75 | CCN(CC(=O)NCc1ccc(Cl)cc1)C(=O)CSc1ccccc1 | -1.68% [at 12.7 µM] | 
76 | S=c1[nH]ccn1-c1ccc(Cl)cc1 |  | 3.98 µM (active)
77 | O=C(CSc1nc2ccccc2c(=O)n1-c1ccc(F)cc1)NC1CC1 | 7.18% [at 0.501 µM] | 
78 | O=C(Nc1ccc(-c2nc3cc(NC(=O)c4ccccc4Cl)ccc3o2)cc1)c1ccccc1Cl |  | inactive
79 | CCN(CC(=O)Nc1cccc(S(N)(=O)=O)c1)Cc1nc2ccccc2c(=O)[nH]1 |  | inactive
80 | CCOc1ccc(N(CC)S(=O)(=O)N2CCCC(C(=O)NCc3ccc(SC)cc3)C2)cc1 (stereo not drawn) |  | inactive
81 | Nn1c(SCC(=O)NC2CCCC2)nnc1-c1ccccc1F |  | 50.1 µM (active)
82 | Cn1c(SCC(=O)N2CCCc3ccccc32)nc2ccccc2c1=O |  | inactive
83 | C=CCn1c(SCC(=O)NC23CC4CC(CC(C4)C2)C3)nc(O)cc1=O |  | inactive
84 | COc1ccc(S(=O)(=O)N2CCCCC2)cc1NC(=O)c1cc([N+](=O)[O-])ccc1N1CCOCC1 | -29.7% [at 102 µM] | 
85 | Cc1ccc(/C=N/NC(=S)Nc2cccc(S(=O)(=O)N(C)C)c2)o1 |  | 50.1 µM (active)
86 | COc1cc(OC)cc(-c2c(-c3cccs3)c3cc(-c4ccc(OC)cc4F)ccc3n2C)c1 | 2.09% [at 0.501 µM] | 
87 | Cc1nc2ccccc2c(=O)n1-c1ccc(NS(=O)(=O)c2ccc(F)cc2F)cc1 | 0.725% [at 102 µM] | 
88 | COc1ccc(C/C(C)=N/NC(=O)c2ccncc2)cc1 | 16.5% [at 102 µM] | 
89 | O=C(NCc1ccc(Cl)cc1)c1ccc2c(c1)nnn2C1CCCC1 |  | inactive
90 | CCOC(=O)c1ccc(NC2Nc3cc(C)nn3S2)cc1 (stereo not drawn) |  | 3.16 µM (active)
91 | COc1ccc(NC(=O)CCCc2nnc3n(CCC(C)C)c(=O)c4sccc4n23)c(OC)c1 |  | inactive
92 | N#Cc1c(-c2ccccc2)c(-c2ccccc2)n[nH]c1=O |  | inactive
93 | O=C(CNC(c1ccccc1)c1ccccc1)Nc1ccc(F)cc1 |  | inactive
